In all, about 360,000 compounds went through this assay and about 1,400 (0.39%) were called active. The sample holds actives, similar compounds and a random draw of the others, so the mix is not that of the screen. A number with no mark means an inactive call. Rule as the data show it: active = inhibition above about 5% (passing the limit was not always enough); inactive = the rest.
What follows are compounds tested against Tyrosine-protein kinase ABL1 (Homo sapiens) + Ras and Rab interactor 1 (Homo sapiens) (UniProt P00519+Q13671) (assay: inhibitors of Rin1-Abl protein binding, primary screen, biochemical, TR-FRET (AID 588664)). Details: at 7.35 µM, active compounds read high.
Tyrosine-protein kinase ABL1 (Homo sapiens) + Ras and Rab interactor 1 (Homo sapiens), sequence (P00519 whole entry, looked up): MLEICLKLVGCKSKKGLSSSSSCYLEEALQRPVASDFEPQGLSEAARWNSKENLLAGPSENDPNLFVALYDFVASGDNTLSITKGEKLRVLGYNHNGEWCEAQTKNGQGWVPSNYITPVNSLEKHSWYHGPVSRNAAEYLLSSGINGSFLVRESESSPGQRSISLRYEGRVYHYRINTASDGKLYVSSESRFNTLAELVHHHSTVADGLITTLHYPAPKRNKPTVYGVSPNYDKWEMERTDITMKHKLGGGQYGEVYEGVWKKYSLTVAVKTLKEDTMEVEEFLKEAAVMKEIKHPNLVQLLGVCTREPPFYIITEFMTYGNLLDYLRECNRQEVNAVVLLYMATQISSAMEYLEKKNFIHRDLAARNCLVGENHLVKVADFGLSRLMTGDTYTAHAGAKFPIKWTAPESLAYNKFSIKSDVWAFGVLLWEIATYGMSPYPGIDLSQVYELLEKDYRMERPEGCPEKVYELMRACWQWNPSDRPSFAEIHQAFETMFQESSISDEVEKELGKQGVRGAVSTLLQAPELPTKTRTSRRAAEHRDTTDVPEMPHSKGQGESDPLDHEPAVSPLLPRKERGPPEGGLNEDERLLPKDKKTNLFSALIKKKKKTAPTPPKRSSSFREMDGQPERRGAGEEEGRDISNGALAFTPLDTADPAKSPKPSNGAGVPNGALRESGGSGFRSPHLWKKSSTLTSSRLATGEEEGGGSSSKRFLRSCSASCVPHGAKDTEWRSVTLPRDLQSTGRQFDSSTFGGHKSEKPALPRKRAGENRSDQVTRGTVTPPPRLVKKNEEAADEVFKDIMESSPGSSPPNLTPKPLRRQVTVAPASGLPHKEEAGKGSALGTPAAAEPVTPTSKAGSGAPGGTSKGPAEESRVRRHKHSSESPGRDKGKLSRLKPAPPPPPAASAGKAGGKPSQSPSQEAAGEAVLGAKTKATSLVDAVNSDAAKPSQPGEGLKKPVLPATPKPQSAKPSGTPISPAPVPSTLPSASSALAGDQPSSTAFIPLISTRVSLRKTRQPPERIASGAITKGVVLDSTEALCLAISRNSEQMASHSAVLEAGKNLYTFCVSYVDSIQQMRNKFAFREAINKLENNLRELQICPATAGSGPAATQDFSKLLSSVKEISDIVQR
Tyrosine-protein kinase ABL1 (Homo sapiens) + Ras and Rab interactor 1 (Homo sapiens), sequence (Q13671 whole entry, looked up): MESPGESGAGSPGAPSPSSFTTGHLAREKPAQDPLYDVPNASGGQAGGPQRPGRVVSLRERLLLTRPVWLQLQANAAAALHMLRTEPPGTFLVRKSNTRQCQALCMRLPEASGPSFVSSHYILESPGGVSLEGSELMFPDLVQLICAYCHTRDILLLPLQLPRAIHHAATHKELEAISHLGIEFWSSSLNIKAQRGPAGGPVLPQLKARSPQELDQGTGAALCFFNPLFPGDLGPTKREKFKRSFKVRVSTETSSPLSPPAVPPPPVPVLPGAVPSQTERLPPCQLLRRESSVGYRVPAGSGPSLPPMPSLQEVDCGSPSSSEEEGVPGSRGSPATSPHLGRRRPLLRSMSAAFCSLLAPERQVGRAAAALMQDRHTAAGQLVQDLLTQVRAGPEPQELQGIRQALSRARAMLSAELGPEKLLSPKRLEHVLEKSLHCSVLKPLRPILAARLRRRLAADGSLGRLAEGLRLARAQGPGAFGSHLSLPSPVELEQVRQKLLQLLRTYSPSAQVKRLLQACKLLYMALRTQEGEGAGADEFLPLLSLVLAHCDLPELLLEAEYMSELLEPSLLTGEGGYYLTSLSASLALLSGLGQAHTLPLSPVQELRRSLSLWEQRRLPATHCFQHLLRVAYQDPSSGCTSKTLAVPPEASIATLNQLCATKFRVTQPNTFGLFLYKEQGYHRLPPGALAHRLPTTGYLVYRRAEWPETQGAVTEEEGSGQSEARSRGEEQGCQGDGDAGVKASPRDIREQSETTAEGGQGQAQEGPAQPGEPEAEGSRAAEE

| SMILES | inhibition |
| --- | --- |
| CCCn1c(N)c(C(=O)CSc2nnc(-c3cccnc3)n2-c2ccc(C)cc2C)c(=O)[nH]c1=O | 12.2% (active) |
| O=C(c1ccc(-n2cnnn2)cc1)N1CCN(C(c2ccccc2)c2ccccc2)CC1 | 1.41% |
| Nc1nc2cc(Cl)ccc2n1N | -1.62% |
| O=C1NC[C@@H](c2ccccc2)OC(=O)[C@H](Cc2ccc(F)cc2)CC/C=C/C[C@H]1CC(=O)N(CCO)Cc1ccccc1 | -0.64% |
| CCN(CC)S(=O)(=O)c1ccc(N(C)Cc2ccc(C(F)(F)F)cc2)nc1 | 0.97% |
| CCOCCCNC(=S)Nc1ccc2nc(N3CCN(CC)CC3)cc(C)c2c1 | -3.64% |
| O=C(c1ccc(NS(=O)(=O)c2ccc3[nH]c(=O)[nH]c3c2)cc1)N1CCCCC1 | 2.64% |
| C=CCn1c2ccccc2c2nnc(SCc3[nH]c(=O)[nH]c3C(=O)CCCCC(=O)OCC)nc21 | 59.4% (active) |
| C#CCN(N(C)c1ncc(C(F)(F)F)cc1Cl)S(=O)(=O)c1ccc2ccccc2c1 | 0.28% |
| C=CCc1cc(C)ccc1OCCCn1ccnc1 | 0.39% |
| O=C(C1CCCN(S(=O)(=O)c2ccc([N+](=O)[O-])cc2)C1)N1CCCCC1 (stereo not drawn) | 1.73% |
| CC(=O)Nc1ccc(CN2CCC(Oc3ccc(C(=O)N4CCCC4)cc3)CC2)cc1 | 7.35% (active) |
| COc1ccc([N+](=O)[O-])cc1NC(=O)COC(=O)/C=C/c1ccco1 | -3.75% |
| Cc1cc(=O)n2nc(N3CCCC(C(=O)N4CCN(C)CC4)C3)sc2n1 (stereo not drawn) | 1.05% |
| Cc1cc(C)n(CCNCc2c(C(=O)N3C[C@@H](C)O[C@@H](C)C3)nc3ccc(Cl)cn23)n1 | 5.28% |
| CC(C(=O)Nc1ccc(S(=O)(=O)N2CCCC2)cc1)N(C)Cc1ccc(F)cc1 (stereo not drawn) | 2.65% |
| Cc1ccc(-n2c(SCC(=O)NCc3ccc4c(c3)OCO4)nnc2-c2cccnc2)c(C)c1 | 8.97% (active) |
| Oc1ccc2ccc3cccc[n+]3c2c1 | -21.5% |
| CCOC(=O)N1CCN(C(=O)C2CCN(S(=O)(=O)c3cc(Cl)ccc3OCC)CC2)CC1 | 3.03% |
| CCn1c(SCC(=O)Nc2ccc(OC)c(OC)c2)nnc1-c1c[nH]c2ccccc12 | 3.38% |
| CNC1(c2nnnn2-c2c(C)cccc2C)CCOC(C)(C)C1 (stereo not drawn) | -2.89% |
| COc1ccc(N2C(=O)C3CCCN3C2c2cccs2)cc1 (stereo not drawn) | 7.79% (active) |

| SMILES | inhibition |
| --- | --- |
| COC(=O)c1ccc(COC(=O)C2CCN(S(=O)(=O)c3c(Cl)cccc3Cl)CC2)o1 | 15.2% (active) |
| CCCC(=O)C1=C(N(C)c2ccccc2)CC(C)(C)C(C(=O)OC)C1=O (stereo not drawn) | 0.08% |
| COc1ccc(OCCn2ccnc2C)cc1 | 1.4% |
| CN(Cc1c(F)cccc1Cl)C(=O)CNC(=O)c1ccc2c(c1)OCO2 | 34.7% (active) |
| c1ccc(Cc2nn3c(Cn4cnc5ccccc54)nnc3s2)cc1 | 6.72% |
| CCOC(=O)CN(C(=O)COc1nc(C)cc(C)c1C#N)c1ccc(Cl)cc1 | 6.34% (active) |
| CCOC(=O)N1CCC(NC(=O)CCc2ccccc2)CC1 | -0.75% |
| C[C@H](CO)N1C[C@H](C)[C@@H](CN(C)C(=O)C2CCCCC2)OCc2cnnn2CCCC1=O | -1.65% |
| NC1=CC(=O)C(=O)c2cccnc21 | 17.2% (active) |
| O=C(O)/C(=C/c1cccnc1)NC(=O)c1ccccc1 | -1.66% |
| Cc1c(NC(=O)C(C)OC(=O)c2ccccc2O)c(=O)n(-c2ccccc2)n1C (stereo not drawn) | -1.15% |
| CCOc1cccc(-c2nnc(SCC(=O)NC3CC3)n2C)c1 | -0.29% |
| CCOC(=O)CN(C(=O)COc1nc(-c2ccccc2)cc(C)c1C#N)c1ccc(F)cc1 | -3.22% |
| O=C(COc1ccc([N+](=O)[O-])cc1)Nc1cccc(C(=O)Nc2ccccc2C(=O)O)c1 | 2.02% |
| Nc1ncnc2c1ncn2[C@@H]1O[C@H](CNS(=O)(=O)c2ccc(-c3ccno3)s2)[C@@H](O)[C@H]1O | -1.25% |
| CCOc1ccc(CNC(=O)C2CCCN(c3nnc(C)c4c(C)n(-c5ccccc5)nc34)C2)cc1 (stereo not drawn) | 20.2% (active) |
| O=C(COc1ccc(S(=O)(=O)NCc2ccccc2)cc1)N1CCOCC1 | -6.66% |
| CN(C(=O)c1cccc(NC(=O)Cc2cccc(NC(=O)C3CCCN(C(=O)C4CC4)C3)c2)c1)C1CCC1 (stereo not drawn) | 1.65% |
| O=[N+]([O-])c1cc(C(F)(F)F)ccc1NCCc1ccncc1 | -3.62% |
| CCCCCN(C(=O)CCC(=O)OCCOc1ccc(OC)cc1)c1c(N)n(CCCC)c(=O)[nH]c1=O | 1.88% |
| CC(C)CNS(=O)(=O)c1ccc(C(=O)Nc2ccc3c(c2)OCO3)cc1 | 12.8% (active) |
| Cc1ccccc1CN1CCN(CC(=O)NCc2ccccn2)C1=O | -1.59% |

| SMILES | inhibition |
| --- | --- |
| COc1cccc(-n2c(SCC(=O)NC3CCS(=O)(=O)C3)nc3ccccc3c2=O)c1 (stereo not drawn) | -0.16% |
| O=c1oc2ccccc2cc1-c1cn(-c2ccccc2)c(=S)[nH]1 | -2.16% |
| CCNS(=O)(=O)c1ccc(NC(=O)c2cncc(Br)c2)cc1 | -2.97% |
| CCOC(=O)C1=C(COC(=O)[C@H](C)NS(=O)(=O)c2ccccc2F)NC(=O)NC1C (stereo partly drawn) | 2.47% |
| O=c1cc(CO)oc(CN2CCC(Cc3ccccc3)CC2)c1O | 30.9% (active) |
| COc1ccccc1C(=O)N1CCNC(=O)C1CC(=O)Nc1ccc(Cl)cc1 (stereo not drawn) | 4.11% |
| O=C(CN1CCN(c2ccc(Cl)cc2)CC1)NCc1cccs1 | -1.08% |
| Nc1cc(=O)c2[nH]cnc2[nH]1 | 16.4% (active) |
| COc1cc2c(cc1CNC[C@H]1O[C@@H](n3cnc(C(N)=O)n3)[C@H](O)[C@@H]1O)OCO2 | -2.98% |
| COc1ccc(CNC(=O)c2cc(C(=O)C3CC3)c[nH]2)cc1 | 11.6% (active) |
| Cc1cnc(C)c(N2CCN(C(=O)C3CCC(=O)N(CCc4cccc(F)c4)C3)CC2)n1 (stereo not drawn) | -0.04% |
| CN(C)c1ccc(/C=N/NC(=O)C(O)c2ccc(Br)cc2)cc1 (stereo not drawn) | 0.79% |
| CCOC(=O)C1CCN(C(=O)COc2cc(C)c(Br)c(C)c2)CC1 | -1.96% |
| O=C(NC(c1ccc(-c2ccccc2)cc1)c1cnccn1)C1CCN(CCOc2ccc(Cl)cc2Cl)CC1 (stereo not drawn) | -3.71% |
| CCCOc1ccc(C2C(C(=O)c3ccc(C)o3)=C(O)C(=O)N2CCCn2ccnc2)cc1 (stereo not drawn) | -89.7% |
| OCCNc1nc2ccccc2n1-c1ncnc2sc3c(c12)CCC3 | -1.62% |
| O=C(COc1ccc(S(=O)(=O)NCCc2ccccc2)cc1)N1CCCC1 | 7.8% (active) |
| COc1ccc(C)cc1NC(=S)N1CCOCC1 | -0.53% |
| COc1ccc(S(=O)(=O)N2CCCCC2)cc1NC(=O)COc1ccccc1 | 0.41% |
| CCOc1ccccc1NC(=O)COc1ccc(S(=O)(=O)N2CCCC2)cc1 | 2.38% |
| Cc1noc(C)c1-c1nc(CSc2ccc(Cl)cc2)no1 | -1.19% |
| COC(=O)c1c(NC(=O)c2ccc(S(=O)(=O)N3CCOCC3)cc2)sc2c1CCN(C(C)C)C2 | 5.81% |

| SMILES | inhibition |
| --- | --- |
| O=C(CSCc1ccc([N+](=O)[O-])cc1)Nc1cccc(C(=O)Nc2ccccc2C(=O)O)c1 | 11.8% (active) |
| O=C(Cn1cnc2cc([N+](=O)[O-])ccc2c1=O)NC(=O)NCc1ccccc1 | -4.46% |
| Cc1nn(CC#N)c(=O)n1N(C)c1ncc(C(F)(F)F)cc1Cl | 2.69% |
| Cc1nn(C)cc1S(=O)(=O)N1CCN(c2ccc(F)cc2)CC1 | 1.17% |
| Cc1cccc(C)c1NC(=O)CNC(=O)c1ccc2c(c1)OCCO2 | 1.15% |
| CN(C)c1ccc(N/C=C/C(=O)C(F)(F)F)cc1 | 7.5% (active) |
| C[C@@H]1CN([C@@H](C)CO)S(=O)(=O)c2ccc(-c3ccc(C(=O)N(C)C)cc3)cc2O[C@@H]1CN(C)Cc1ccccc1C(=O)O | -1.93% |
| COC(=O)CN1C(C)=Nc2ccc(Br)cc2C1c1ccccc1 (stereo not drawn) | 0.76% |
| Cc1cc(C)c(C=NNc2nc3c([nH]2)c(=O)n(C)c(=O)n3C)c(C)c1 | 4.38% |
| COCCNC(=O)COc1ccc(N(C)S(=O)(=O)c2ccc3ccccc3c2)cc1 | 1.04% |
| CCOC(=O)Cc1ncccc1C(=O)Nc1ccc(OC(F)(F)F)cc1 | -0.49% |
| C[C@@H](NC(=O)[C@@H]1Cc2ccccc2CN1)C(=O)NC1CCCC1 | 0.01% |
| CC(C)Cn1cnc2c1c(=O)n(CC(O)c1ccccc1)c(=O)n2CC(C)C (stereo not drawn) | 2.26% |
| COc1ccc(CNC(=O)c2c[nH]c3c(OC)cc(OC)cc3c2=O)cc1 | -2.41% |
| Cc1ccc(C(NC(=O)C2CCN(CCOc3ccc(Cl)cc3Cl)CC2)c2ccccn2)cc1 (stereo not drawn) | 9.27% (active) |
| COc1ccccc1NC(=O)CSc1nnc(-c2ccoc2C)n1CCc1ccccc1 | 4.08% |
| COc1ccc(-c2c(C)nn3c(N4CCC(C(=O)N5CCCCC5)CC4)cc(C)nc23)cc1OC | -0.97% |
| CC(CCO)Nc1nc2c([nH]1)c(=O)n(C)c(=O)n2C (stereo not drawn) | 7.16% (active) |
| COC(=O)C1=C(N)Oc2c(oc(CO)cc2=O)C1c1c(F)cccc1Cl (stereo not drawn) | 1.15% |
| C=C1c2c(Cl)ccc(O)c2C(O)=C2C(=O)[C@]3(O)C(O)=C(C(N)=O)C(=O)[C@@H](N(C)C)[C@@H]3[C@@H](O)C12 (stereo partly drawn) | 20.6% (active) |
| Cc1cc(C(F)(F)F)nn1CC(=O)N1CCCC1 | -1.33% |
| COc1ccc(CCC(=O)Nc2ccc(Cl)c(S(=O)(=O)N3CCOCC3)c2)cc1OC | 0.12% |
